From PubChem BioAssay (NCI)
About 83,000 compounds went through this panel and 20% of them were active in at least one assay; those are over-represented in the sample as a whole.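 Results are percent growth after 48 hours of single-concentration exposure. 100 means growth as in untreated cells, lower positive values show inhibition; negative values down to -100 show cell death.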 Values without a mark were called inactive. Active and inactive are the calls of the source. How the source made its calls: active means growth percent below 10; inactive means the rest.

Tests used:
Test in all cases: NCI-60 one-dose screen, 48 h (100 = growth as untreated, 0 = no growth, -100 = all killed)
Settings in all cases: 10 µM unless noted
SR leukemia = test system: SR leukemia
RPMI-8226 leukemia = test system: RPMI-8226 leukemia
OVCAR-8 ovarian = test system: OVCAR-8 ovarian
OVCAR-4 ovarian = test system: OVCAR-4 ovarian
SK-OV-3 ovarian = test system: SK-OV-3 ovarian
IGROV1 ovarian = test system: IGROV1 ovarian
OVCAR-3 ovarian = test system: OVCAR-3 ovarian
HS 578T breast = test system: HS 578T breast
NCI/ADR-RES ovarian = test system: NCI/ADR-RES ovarian
T-47D breast = test system: T-47D breast
BT-549 breast = test system: BT-549 breast
MDA-MB-435 melanoma = test system: MDA-MB-435 melanoma
SW-620 colon = test system: SW-620 colon
MCF7 breast = test system: MCF7 breast
HCT-116 colon = test system: HCT-116 colon
HCC-2998 colon = test system: HCC-2998 colon
KM12 colon = test system: KM12 colon
OVCAR-5 ovarian = test system: OVCAR-5 ovarian

SMILES	growth (SR leukemia)	growth (RPMI-8226 leukemia)	growth (OVCAR-8 ovarian) [%]	growth (OVCAR-4 ovarian)	growth (SK-OV-3 ovarian) [%]	growth (IGROV1 ovarian) [%]	growth (OVCAR-3 ovarian)	growth (HS 578T breast) [%]	growth (NCI/ADR-RES ovarian) [%]	growth (T-47D breast)	growth (BT-549 breast) [%]	growth (MDA-MB-435 melanoma)	growth (SW-620 colon)	growth (MCF7 breast)	growth (HCT-116 colon)	growth (HCC-2998 colon)	growth (KM12 colon)	growth (OVCAR-5 ovarian) [%]
NC(=S)Nc1cccc(O)c1	82.4%	88.5%	94.2	107%	101	98	110%	102	94.2	106%	78.8	98.6%	99.8%	98.8%	91.6%	96.7%	106%	–
O=C(O)C1CCC(=O)N1C(=O)OCc1ccccc1 (stereo not given)	89.4%	88.8%	96.3	101%	109	110	118%	136	98.4	108%	112	91.3%	101%	91.6%	107%	104%	115%	–
COc1cccc(-c2nn(-c3ccccc3)cc2-c2ccnc(NCCNC(=O)c3ccccc3)c2)c1	-12.5% (active)	42.3%	43.8	53.7%	65.3	79.6	63.1%	68.5	46.6	19.4%	38.4	65.4%	77.2%	62.5%	44.3%	71.2%	57.3%	–
N#C/C(=C\c1ccc2c(c1)OCO2)n1nnc2cc(F)c(F)cc21	42.6%	64.5%	60.7	64.6%	83.6	71.8	31.8%	84.7	27.4	20.6%	60	3.37% (active)	44.3%	44.4%	47%	105%	47.4%	–
Cc1ccc(C(=O)COc2cccc(/C=C3\Oc4ccccc4C3=O)c2)cc1	71.9%	106%	106	85.7%	134	–	96.6%	322	88.3	50.3%	124	90.2%	123%	116%	94.2%	108%	100%	106
Cc1ccc(-c2c(-c3ccccc3)c(=O)oc3ccc(C)cc23)cc1	71.1%	87.7%	93.9	98.5%	101	145	117%	99.6	93.2	84.3%	108	103%	99.5%	116%	72.8%	90.5%	92%	–
N#Cc1c(N2CCNCC2)nc2sc3cc(Cl)c(Cl)cc3n2c1=N	116%	80.2%	94.5	85.5%	84.7	–	107%	114	106	89.5%	118	113%	99%	75.2%	97.1%	118%	115%	131
O=C(COc1ccc(/C=C2\Oc3ccccc3C2=O)cc1)c1ccc(Cl)cc1	90.8%	111%	105	115%	105	–	96.6%	112	110	98.5%	121	90.7%	115%	95.3%	88.5%	97.4%	98.5%	97.4
N#Cc1nc2c(S(=O)(=O)c3ccc(Cl)cc3)c(N)n(Nc3cccc(Cl)c3)c2nc1C#N	-6.78% (active)	3.39% (active)	24	42.6%	50.2	–	59.4%	31.2	–	53.5%	47.8	53%	35.9%	58.5%	32.9%	82.3%	64.3%	68.4
N#CCN1C(=O)C2C3=C(CCCC3)SC2N=C1CN1CCCC1 (stereo not given)	81.1%	50.2%	97.7	101%	109	–	113%	108	96.3	97.2%	114	105%	95.3%	109%	94.2%	96.9%	109%	101
c1ccc2c(c1)nc(CN1CCOCC1)n1cc(N3CCCC3)nc21	87%	62.6%	94.5	111%	89.8	–	110%	92.5	99	95.6%	100	106%	99.7%	96.5%	93.5%	99.8%	99.1%	92.9
COc1cccc(-c2nn(-c3ccccc3)cc2-c2ccnc(NCCCNC(=O)c3ccc(F)cc3)c2)c1	-14.2% (active)	38.2%	45.9	42.1%	48.2	47.5	37.7%	61.4	14.4	-0.248% (active)	29.8	-16.7% (active)	33%	18.6%	13.1%	40.2%	18.7%	–
N#Cc1c(-c2cccc(Cl)c2)cc(-c2cccc(F)c2)[nH]c1=O	104%	65.4%	93.5	83.7%	102	94.4	92.7%	81.9	98	84.5%	86.4	90.4%	97%	89.2%	88.5%	106%	87.9%	–
O=C(COc1ccc(/C=C2\Oc3ccccc3C2=O)cc1)Nc1nc2ccccc2s1	-71.9% (active)	-56.8% (active)	18.8	89.9%	116	–	66.5%	88.5	75.5	91.4%	46.2	65%	96.3%	120%	87.3%	107%	-28.7% (active)	67.8
COc1ccc2[nH]c(O)c(/C=c3/cc4c(c(-c5ccc(F)c(OC)c5)n3)=Nc3ccccc3-4)c2c1	2.4% (active)	–	60.4	6.42% (active)	107	84.6	-34.4% (active)	84.7	32.7	89.6%	84.1	6.77% (active)	-23.2% (active)	1.29% (active)	-91% (active)	-0.339% (active)	13.1%	93.9
CCCCCCN(CCCCCC)c1ccc(/C=C2/SC(=O)N(c3nc(N4CCCC4)nc(N4CCCC4)n3)C2=O)c(C)c1	–	42%	66.1	51.9%	91.3	77.3	63.2%	78.4	71.3	63.6%	88.1	75.5%	73.2%	54.8%	45.5%	41.7%	52.9%	104
O=C1N=c2cc3c(cc2=C/C1=C/c1sc(=S)n(CCc2ccc(O)cc2)c1O)OCCO3	–	33.4%	28.6	80.9%	105	49	76.1%	74.9	64.7	81.5%	78.5	61.1%	5.91% (active)	28.6%	7.52% (active)	29.4%	52.5%	64
O=C(Nc1ccc(Nc2ccncc2)cc1)c1ccc(C(=O)Nc2ccc(Nc3ccncc3)cc2)cc1	52.4%	–	74.5	68.1%	68	75.8	111%	88.2	109	33.8%	123	48.8%	42.2%	26.8%	32.7%	87%	47.4%	51.1
